Results on 30 molecules are retold here after PubChem BioAssay AID651702 (NMMLSC, 2012).

In general, inhibition refers to the change of the read-out against control, counted positive when it falls.

Molecules are shown by their SMILES. In all, about 360,000 compounds went through this assay and about 2,400 (0.67%) were called active. The sample as a whole holds a higher share of actives than the screen did. Unmarked numbers belong to inactive results.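 How the source made its calls: active means inhibition above about 55% (limit read from the data); inconclusive means no clear call, values can overlap the other calls; inactive means the rest.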

The experiment in a line: LAMP-1 surface exposure blockers, TALL-104 cells – cell-based, flow cytometry, MLPCN library, primary screen (AID 651702). Conditions: TALL-104 LAMP-1 surface exposure, at 10 µM, active compounds read high.
Take `CC(=O)OC1C2(CC3N4C(=O)C5(CO)SSC4(CC31O)C(=O)N5C)OC(C)C(C)(C)C2=O` (stereo not given): the inhibition was 74.7% (active).

For `O=C(CCNS(=O)(=O)c1ccccc1)Nc1ccc(Cl)cc1C(=O)c1ccccc1`, the inhibition is -5.4%.

On to `COc1ccc(CNCCc2c[nH]c3ccccc23)cc1OC`, for which the inhibition is 21.9%.

Take `COc1ccc(Br)cc1CNCCc1cccc(Cl)c1`: the inhibition was 75.9% (active).

In the case of `CN1CCC(OC(=O)c2cccc(F)c2)CC1`, the inhibition is -4.7%.

As to `O=[N+]([O-])c1ccc(C2C3C(c4ccccc4)=NC4(CCCCC4)N32)cc1` (stereo not given), the inhibition was 0.6%.

On to `CCOC(=O)[C@]12Cc3cc(OC)ccc3[C@H]1N(C(C)C)C(=O)c1ccccc12`, for which the inhibition was 3.3%.

With `CCCCCCCCCCCCn1ccc(=N)cc1`, the inhibition is 27.1%.

On to `CN1CCC[C@@H]1CCO[C@](C)(c1ccccc1)c1ccc(Cl)cc1`, for which the inhibition is 3.8%.

Consider `O=C1NC(=O)N(CCc2ccc(F)cc2)C(=O)/C1=C/C=C/c1ccccc1`, for which the inhibition is 57.4% (active).

For `O=C(CCCn1c(=O)[nH]c2cc(Cl)ccc2c1=O)N1CCC2(CC1)OCCO2`, the inhibition was 2%.

On to `Cc1cccc(NC(=O)N2CC3CC(C2)c2cccc(=O)n2C3)c1` (stereo not given), for which the inhibition is -2.7%.

On to `COC(=O)C1=C(c2ccc(Cl)c(C(F)(F)F)c2)C[C@@H]2CC[C@H]1N2C(=O)NC(C)C`, for which the inhibition is -10.7%.

Turning to `CCOC(=O)[C@]12Cc3ccccc3[C@H]1N(C1CCCCC1)C(=O)c1cc(OC)ccc12`, the inhibition is 57.3% (active).

As for `COc1cc(-n2c(=S)[nH]c3ccc(C)cc3c2=O)c(Cl)cc1Cl`, the inhibition was 1.2%.

For `CCOP(=S)(OCC)C(O)CCCCCn1c(=O)c(F)cn(C2CCCO2)c1=O` (stereo not given), the inhibition was 1.5%.

On to `O=C(Nc1cccc2ccccc12)N1CCC2(CC1)OCCO2`, for which the inhibition is -7.6%.

For the molecule `CCOC(=O)C1CN(C)CCC1=O` (stereo not given), the inhibition was -3.9%.

Turning to `OC1/C(=C/c2ccc(C(F)(F)F)cc2)N2CCC1CC2` (stereo not given), the inhibition was -6.5%.

Turning to `COc1ccccc1CN1CCN(C(=O)Cc2ccccc2)CC1`, the inhibition is 24.2%.

With `O=C1NC(=O)N(Cc2ccco2)C(=O)/C1=C\c1ccc(-c2ccc(F)cc2)o1`, the inhibition was 76.4% (active).

Consider `COCc1cc(OC(=O)N(C)C)nc(-c2ccc(C)c(Cl)c2)n1`, for which the inhibition was -8.4%.

For the molecule `Cc1cccc(OP(=O)(Oc2cccc(C)c2)OC(c2ccccc2)C(F)(F)F)c1` (stereo not given), the inhibition is 0.4%.

Turning to `Cc1ccc(CN2CCCC(C(=O)c3ccc4c(c3)OCO4)C2)cc1C` (stereo not given), the inhibition is -2.3%.

Regarding `CNCC[C@H](Oc1ccc(C(F)(F)F)cc1)c1ccccc1`, the inhibition was 10%.

As to `CCOc1ccc(-c2cc(C)[n+](CCN(CC)CC)c(-c3ccc(OCC)cc3)c2)cc1`, the inhibition is 77.5% (active).

As for `O=c1[nH]c(CN2CC=C(c3ccccc3)CC2)nc2scc(-c3cccs3)c12`, the inhibition is -1.3%.

Consider `COc1ccc(CNCCc2ccc3c(c2)OCO3)c(OC)c1OC`, for which the inhibition was 5.7%.

For the molecule `Cc1cc(N2C(=O)C3CCCN3C2c2ccc(Cl)c(Cl)c2)no1` (stereo not given), the inhibition was 1.1%.

Turning to `COc1ccc(-n2c(O)c(C(C)=Nc3ccc4c(c3)CCC4)c(=O)[nH]c2=O)cc1`, the inhibition is -0.2%.
